The values below come from the supplement of paper PMC6897291.

The test system of the assay is RIVA. The experiment in a line: growth inhibition by drug alone (1 - RLU/untreated control) (fraction); higher = stronger inhibition. The note with it: 177Lu-lilotomab satetraxetan 0 ug/ml. On the procedure: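 RIVA (RI-1) ABC-DLBCL cells were pretreated or not for 18 h with 0.5 ug/ml 177Lu-lilotomab satetraxetan (600 MBq/mg), washed and seeded (3000 cells/well) on 384-well plates pre-printed with the Selleck Cambridge Cancer Compound library. Viability was read by RealTime-Glo luminescence on days 3-6 after seeding. Effect = 1 - RLU/mean RLU of the 48 untreated no-drug control wells per plate; Bliss score = (M-E)/(1-Fa).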

Consider `O=P1(N(CCCl)CCCl)NCCCO1` (stereo not given) [Cyclophosphamide monohydrate], for which the “growth inhibition by drug alone” value runs as follows: (10 nM, time (day): 3) -0.165; (10 nM, time (day): 4) -0.182; (10 nM, time (day): 5) -0.227; (10 nM, time (day): 6) -0.326; (100 nM, time (day): 3) 0.0466; (100 nM, time (day): 4) -0.0413. For the same compound, the “growth inhibition by drug alone” value runs as follows: (100 nM, time (day): 5) -0.0801; (100 nM, time (day): 6) -0.114.
In the case of `CC(=O)Nc1ccc(OC[C@](C)(O)C(=O)Nc2ccc([N+](=O)[O-])c(C(F)(F)F)c2)cc1` [Andarine (GTX-007)], the “growth inhibition by drug alone” value runs as follows: (10 nM, time (day): 3) 0.017; (10 nM, time (day): 4) -0.0064; (10 nM, time (day): 5) -0.271; (10 nM, time (day): 6) -0.322; (100 nM, time (day): 3) -0.229; (100 nM, time (day): 4) -0.219. The “growth inhibition by drug alone” value (100 nM, time (day): 5) is -0.21 and the “growth inhibition by drug alone” value (100 nM, time (day): 6) is -0.215.
Consider `CC(O)(CS(=O)(=O)c1ccc(F)cc1)C(=O)Nc1ccc(C#N)c(C(F)(F)F)c1` (stereo not given) [Bicalutamide (Casodex)], for which the “growth inhibition by drug alone” value was 0.121 (10 nM, time (day): 3); 0.0197 (10 nM, time (day): 4); -0.0376 (10 nM, time (day): 5); -0.206 (10 nM, time (day): 6); 0.0203 (100 nM, time (day): 3); -0.00253 (100 nM, time (day): 4). Moreover, the “growth inhibition by drug alone” value (100 nM, time (day): 5) is -0.0289 and the “growth inhibition by drug alone” value (100 nM, time (day): 6) is -0.0827.
Regarding `C=C1C[C@@H]2[C@H](CC[C@]3(C)C(=O)CC[C@@H]23)[C@@]2(C)C=CC(=O)C=C12` [Exemestane], the “growth inhibition by drug alone” value is 0.0187 (10 nM, time (day): 3); 0.00346 (10 nM, time (day): 4); -0.0171 (10 nM, time (day): 5); -0.272 (10 nM, time (day): 6); -0.247 (100 nM, time (day): 3); -0.223 (100 nM, time (day): 4). Also, the “growth inhibition by drug alone” value is -0.21 (100 nM, time (day): 5) and -0.228 (100 nM, time (day): 6).
Take `C[C@]12CCC(=O)C(O)=C1CC[C@@H]1[C@@H]2CC[C@]2(C)C(=O)CC[C@@H]12` [Formestane]: the “growth inhibition by drug alone” value by setting is: (10 nM, time (day): 3) -0.227; (10 nM, time (day): 4) -0.249; (10 nM, time (day): 5) -0.286; (10 nM, time (day): 6) -0.391; (100 nM, time (day): 3) -0.322; (100 nM, time (day): 4) -0.306. Moreover, the “growth inhibition by drug alone” value runs as follows: (100 nM, time (day): 5) -0.36; (100 nM, time (day): 6) -0.445.
